Our source for the viability (% of control), Potency and IC50 (viability decrease) values is PubChem BioAssay (NCATS).

Results filed as inconclusive are left out. The source made the active and inactive calls. Unless noted, calls come from the whole dose curve; as a rule, active = well fitted curve in the direction sought with a large enough effect; inconclusive = small, poorly fitted or top-dose-only effect, or another doubt; inactive = no such curve, though single readings can be large; an effect the other way counts as inactive or inconclusive.

The nature of experiment [1]: High-throughput drug toxicity screening in the BPDCN cell line Cal-1 (AID 1224825; call rule not given here). The settings on record: Cal-1 BPDCN cell viability, qHTS; at 45.8 µM (top of the series). In short, it runs like this: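 Exponentially growing Cal-1 cells, 500 per well in phenol red-free RPMI with 10% FBS, were exposed to compounds for 48 h at 37 °C, 5% CO2. Viability was read by CellTiter-Glo luminescence and normalised to DMSO (100%) and 9.2 uM bortezomib (0%).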

A short description of experiment [2]: qHTS assay for measurement of the activity of small molecule inhibitors on Zika virus induced Caspase-3 activity in human iPSC derived neural progenitor cells (hNPCs) (AID 1224857). Note: % of control where 0% means no effect; nearly all actives have a fitted effect of over 65% in size. In short, it runs like this:
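Percent inhibition of virus-induced caspase-3/7 luminescence (Caspase-Glo), scaled between uninfected cells and Zika-infected cells. hNPCs received compound 1 hr before ZIKV at 2 FFU/cell, with 6 hours infection at 37 C.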
On the technique in general: qHTS replaces the single test concentration by a dilution series.

Experiment [3] in a line: qHTS assay for measurement of the activity of small molecule inhibitors on Zika virus induced Caspase-3 activity in human astrocytoma cells (AID 1224859).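 Note: plate controls were ZIKV-infected untreated cells for no effect and uninfected cells for full effect.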 In short, it runs like this:
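Luminescent caspase-3/7 read-out (30 min reagent, room temperature) in human SNB-19 cells infected 6 h with ZIKV (2 FFU/cell) after 1 h compound pre-incubation; Data were normalised to uninfected and infected wells.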

Experiment [4] can be described thus: qHTS Screen of the MIPE 4.0 Collection Against Ewings Sarcoma (RDES) (AID 1259252). Note: nearly all actives have a fitted effect of over 35% in size. Note: potency is the fitted concentration of half-maximal effect. In short, it runs like this: (§1)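 Here, cells in 5% FBS RPMI were exposed for two days (48 h) to compound dilutions added four hours after plating. ATP-based CellTiter-Glo luminescence measured viability, normalized to vehicle and no-cell blanks.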
A short description of experiment [5]: qHTS Screen of the MIPE 4.0 Collection Against Ewings Sarcoma (EW8) (AID 1259255).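 For viability: 100% = DMSO-treated cells and 0% = medium-only wells without cells.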 Note: nearly all actives have a fitted effect of over 35% in size. Note: potency is the fitted concentration of half-maximal effect. In short, it runs like this: as §1
A short description of experiment [6]: qHTS Screen of the MIPE 4.0 Collection Against Ewings Sarcoma (TC32) (AID 1259256). Note: nearly all actives have a fitted effect of over 45% in size. Note: potency is the fitted concentration of half-maximal effect. In short, it runs like this:
as §1

A short description of experiment [7]: NS1 protein of Zika virus - qHTS assay to identify small molecule inhibitors in human HEK 293 cells (AID 1347053). Note: nearly all actives have a fitted effect of over 55% in size. Note: potency is the fitted concentration of half-maximal effect. In short, it runs like this: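 HEK 293; 20 h pre-culture, 37 C/5% CO2; cpd 1 h pre-infection; ZIKV MR766, MOI = 0.5, 24 h, 37 C; TR-FRET NS1 readout (two anti-NS1 Abs); norm. to no-virus vs infected.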
Experiment [8] can be described thus: qHTS Screen of the MIPE 4.0 Collection Against Ewings Sarcoma (TC71) (AID 1259253).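 Note: 100% = DMSO-treated cells and 0% = medium-only wells without cells; nearly all actives have a fitted effect of over 40% in size.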 In short, it runs like this: as §1
Experiment [9] can be described thus: P-glycoprotein substrates identified in KB-8-5-11 adenocarcinoma cell line, qHTS therapeutic library screen (AID 1346987). Note: nearly all actives have a fitted effect of over 65% in size. Note: potency is the fitted concentration of half-maximal effect. In short, it runs like this: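 Steps: plate 500 KB-8-5-11 cells/well in DMEM + 10% FCS (colchicine removed); pin compounds in dose-response; incubate 72 h, 37 degree C, 5% CO2; add CellTiter-Glo, 5 min; read luminescence.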
The nature of experiment [10]: Natriuretic polypeptide receptor (hNpr1) antagonism - Pilot counterscreen GloSensor control cell line (AID 1347045; calls by dose curve; note: potency is the fitted concentration of half-maximal effect). In short, it runs like this: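 Luminescence was read before and 20 min after adding 50 uM SNP, which stimulates soluble guanylyl cyclase. The HEK293 cells expressing the GloSensor cGMP sensor had been preloaded with 2% reagent for 2 h and treated with compound.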

The target in experiment [11] is Atrial natriuretic peptide receptor 1 (Homo sapiens) (UniProt P16066). Description: Natriuretic polypeptide receptor (hNpr1) antagonism - Pilot screen (AID 1347049; calls by dose curve;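 note: agonist-evoked cGMP luminescence read 20 min after hNppA addition; % is set by controls: 0 for no effect and ±100 for the full control effect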). In short, it runs like this: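 HEK293 cells co-expressing hNpr1 and the GloSensor pGS-40F cGMP luciferase sensor were preloaded with 2% GloSensor reagent for 2 h. Compounds were added for 30 min at room temperature, then cells were stimulated with 0.1 nM hNppA for 20 min before luminescence readout.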
Sequence of Atrial natriuretic peptide receptor 1 (Homo sapiens) (P16066 whole entry, looked up): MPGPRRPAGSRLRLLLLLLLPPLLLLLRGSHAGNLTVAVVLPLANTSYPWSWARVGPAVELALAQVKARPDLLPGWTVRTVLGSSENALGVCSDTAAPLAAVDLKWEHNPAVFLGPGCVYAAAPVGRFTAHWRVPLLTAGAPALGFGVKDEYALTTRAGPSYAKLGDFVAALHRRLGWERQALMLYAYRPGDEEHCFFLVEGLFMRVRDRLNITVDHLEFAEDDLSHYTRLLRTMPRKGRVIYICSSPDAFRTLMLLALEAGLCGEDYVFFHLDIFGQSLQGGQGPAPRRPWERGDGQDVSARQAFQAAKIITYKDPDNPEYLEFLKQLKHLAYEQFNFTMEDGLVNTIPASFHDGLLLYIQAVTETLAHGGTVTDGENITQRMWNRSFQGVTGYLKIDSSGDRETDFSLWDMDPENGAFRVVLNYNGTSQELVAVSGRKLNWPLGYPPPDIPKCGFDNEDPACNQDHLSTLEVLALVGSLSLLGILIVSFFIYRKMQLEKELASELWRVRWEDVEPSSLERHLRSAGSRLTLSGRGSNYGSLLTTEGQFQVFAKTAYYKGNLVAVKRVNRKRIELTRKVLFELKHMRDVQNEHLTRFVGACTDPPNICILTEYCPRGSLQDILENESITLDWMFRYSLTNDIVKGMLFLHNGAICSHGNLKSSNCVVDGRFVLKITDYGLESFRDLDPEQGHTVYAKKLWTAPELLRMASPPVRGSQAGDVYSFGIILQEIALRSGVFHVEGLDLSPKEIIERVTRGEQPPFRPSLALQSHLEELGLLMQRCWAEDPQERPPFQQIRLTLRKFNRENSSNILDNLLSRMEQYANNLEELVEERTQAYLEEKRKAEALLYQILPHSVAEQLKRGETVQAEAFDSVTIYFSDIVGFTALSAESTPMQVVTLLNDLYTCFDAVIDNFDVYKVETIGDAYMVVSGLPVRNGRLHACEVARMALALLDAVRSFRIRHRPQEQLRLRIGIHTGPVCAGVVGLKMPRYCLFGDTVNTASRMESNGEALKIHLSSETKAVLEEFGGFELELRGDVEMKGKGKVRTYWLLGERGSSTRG

Experiment [12] deals with Atrial natriuretic peptide receptor 2 (Homo sapiens) (UniProt P20594). Kind of experiment: Natriuretic polypeptide receptor (hNpr2) antagonism - Pilot subtype selectivity assay (AID 1347050; calls by dose curve; note: % is set by controls: 0 for no effect and ±100 for the full control effect). In short, it runs like this: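 cGMP-sensor HEK293/hNpr2 cells; 2% GloSensor reagent 2 h RT; compounds 30 min; baseline luminescence read; 1 nM hNppC agonist 20 min RT; final luminescence read by CCD camera. Antagonism = reduced post-agonist signal.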
Sequence of Atrial natriuretic peptide receptor 2 (Homo sapiens) (P20594 whole entry, looked up): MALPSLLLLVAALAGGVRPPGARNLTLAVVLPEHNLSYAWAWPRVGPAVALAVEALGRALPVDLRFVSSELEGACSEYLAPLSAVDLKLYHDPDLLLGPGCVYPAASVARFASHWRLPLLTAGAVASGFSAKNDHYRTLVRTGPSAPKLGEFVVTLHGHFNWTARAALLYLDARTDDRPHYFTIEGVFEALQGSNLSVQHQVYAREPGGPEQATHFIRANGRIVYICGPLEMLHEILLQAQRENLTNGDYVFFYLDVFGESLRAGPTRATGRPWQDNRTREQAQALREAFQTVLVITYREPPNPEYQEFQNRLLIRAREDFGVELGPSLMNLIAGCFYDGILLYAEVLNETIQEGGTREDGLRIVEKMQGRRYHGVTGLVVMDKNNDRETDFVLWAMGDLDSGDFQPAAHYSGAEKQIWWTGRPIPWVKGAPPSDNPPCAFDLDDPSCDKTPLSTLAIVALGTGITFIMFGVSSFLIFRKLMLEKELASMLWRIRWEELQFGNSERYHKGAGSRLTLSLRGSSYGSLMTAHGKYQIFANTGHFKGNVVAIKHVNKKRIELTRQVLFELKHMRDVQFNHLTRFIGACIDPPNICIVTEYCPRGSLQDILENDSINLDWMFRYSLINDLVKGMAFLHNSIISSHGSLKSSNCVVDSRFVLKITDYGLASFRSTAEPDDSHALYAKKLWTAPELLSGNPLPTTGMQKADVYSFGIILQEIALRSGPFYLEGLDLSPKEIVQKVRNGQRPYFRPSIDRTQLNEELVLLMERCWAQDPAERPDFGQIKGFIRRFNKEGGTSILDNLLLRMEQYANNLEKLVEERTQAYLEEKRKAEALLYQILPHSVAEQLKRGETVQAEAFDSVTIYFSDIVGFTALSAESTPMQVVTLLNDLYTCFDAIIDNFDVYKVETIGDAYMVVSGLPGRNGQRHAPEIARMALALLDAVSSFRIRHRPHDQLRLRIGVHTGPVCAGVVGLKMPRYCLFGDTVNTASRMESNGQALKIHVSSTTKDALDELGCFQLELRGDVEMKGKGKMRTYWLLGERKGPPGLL

The nature of experiment [13]: Identifying Small Molecule Inhibitors of Pancreatic Cancer Stem Cells (SN12C, Adherent) (AID 1259358).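 Note: potency is the fitted concentration of half-maximal effect; cell survival measured after 48 h of compound exposure.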 In short, it runs like this: (§2)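 Luminescent ATP readout (CellTiter-Glo) quantifies surviving cells after a 48 h drug incubation. Normalization uses DMSO wells as no inhibition and media-only wells as full inhibition; bortezomib served as positive control.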
A short description of experiment [14]: Identifying Small Molecule Inhibitors of Pancreatic Cancer Stem Cells (A278, Adherent) (AID 1259361). Note: nearly all actives have a fitted effect of over 35% in size. In short, it runs like this: as §2
Experiment [15] in a line: Identifying Small Molecule Inhibitors of Pancreatic Cancer Stem Cells (Panc1, Adherent) (AID 1259362). Note: potency is the fitted concentration of half-maximal effect. As to conditions: Potency: viability. In short, it runs like this: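 After a 4 h attachment period, compounds were pinned into wells and cultures held 48 h under standard incubator conditions. Viability was then measured as CellTiter-Glo luminescence following 10 min at room temperature.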

Experiment [16] in a line: P-glycoprotein substrates identified in KB-3-1 adenocarcinoma cell line, qHTS therapeutic library screen (AID 1346986).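 Note: potency is the fitted concentration of half-maximal effect; potency is for cytotoxicity meaning loss of cell viability; nearly all actives have a fitted effect of over 60% in size.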 In short, it runs like this:
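Resistance attributable to P-gp was assessed by comparing AC50 in KB-8-5-11 with parental KB-3-1 and by tariquidar reversal. Cells were exposed 72 h and viability read by CellTiter-Glo.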

Turning to `COc1cc([C@@H]2c3cc4c(cc3[C@@H](O)C3COC(=O)C32)OCO4)cc(OC)c1O` (some centres undefined), in experiment [1], the viability (% of control) worked out at 5.19%. Also, the Potency result in experiment [2], in experiment [3] and in experiment [6] was “inactive” each time. Moreover, the values for the Potency in experiment [4] and in [5] were 23.5 nM (active) and 26.4 nM (active), respectively.

As for `CC=C(C)C(=O)O[C@H]1C(C)=C2[C@@H]3OC(=O)[C@@](C)(O)[C@@]3(O)[C@@H](OC(=O)CCC)C[C@](C)(OC(C)=O)[C@@H]2[C@@H]1OC(=O)CCCCCCC`, in experiment [1], the viability (% of control) came out at 2.54%. The Potency result in [2] and in [3] was “inactive” each time. Further, the Potency is 148 nM (active) in experiment [4], 93.5 nM (active) in experiment [5], 0.0418 µM (active) in experiment [6] and 0.332 µM (active) in [7].

Take `C=C[C@@H]1CN2CCC1C[C@H]2[C@H](O)c1ccnc2ccccc12` (some centres undefined): in [1], the viability (% of control) stood at 47.1%. Besides, the Potency entry in experiment [2] and in experiment [3] was “inactive” in each case. For the same compound, the Potency in [4] is 23500 nM (active); in [6] it was 18.7 µM (active).

As for `CC[C@@H](C(N)=O)N1CCCC1=O`, the viability (% of control) in [1] was 113%. The Potency result in [2], in experiment [3], in experiment [4], in [8], in [9] and in experiment [10] was “inactive” each time. Further, the Potency result in experiment [11], in experiment [12] and in experiment [7] was “inactive” throughout.

Regarding `C=CCON=C(C[C@H]1O[C@@H]2O[C@]3(C)CC[C@@H]4[C@H](C)CC[C@@H]([C@H]1C)[C@@]24OO3)[C@H]1O[C@@H]2O[C@]3(C)CC[C@H]4[C@H](C)CC[C@@H]([C@@H]1C)[C@@]24OO3`, the viability (% of control) in experiment [1] turned out to be 23.2%. Besides, the Potency entry in [2] and in experiment [3] was “inactive” each time. In addition, the Potency in [4] was 469 nM (active); in [13], 93.5 nM (active); in [15] it was 66.2 nM (active); in [9], 16.6 µM (active). Further, the IC50 (viability decrease) in experiment [14] is 52.6 nM (active).

For the compound `N=c1c2c(-c3ccccc3)c(-c3ccccc3)n(Cc3ccccc3)c2ncn1C1CCC(O)CC1` (centres undefined), the viability (% of control) in [1] was 11.7%. Besides, the Potency entry in experiment [2] and in experiment [3] was “inactive” throughout. Besides, the Potency in experiment [4] is 1180 nM (active); in experiment [6], 0.662 µM (active); in experiment [9], 0.935 µM (active); in experiment [7], 26.4 µM (active).

Regarding `CN(C)NC(=O)CCC(=O)O`, the viability (% of control) in experiment [1] was 96.3%. For the same compound, the Potency entry in experiment [2], in experiment [3] and in [7] was “inactive” in each case. In addition, in [4], the Potency was 26400 nM (active).

`CC(N[C@H]1C[C@H]1c1ccccc1)c1ccc2c(c1)OCCO2` (some centres undefined): the viability (% of control) in experiment [1] is 96.1%. In addition, the Potency entry in experiment [2], in experiment [3], in experiment [5], in [9] and in [7] was “inactive” each time.

Turning to `C=C1C[C@H]2[C@H]3CCC(=O)[C@@]3(C)CC[C@@H]2[C@@]2(C)C=CC(=O)C=C12`, the viability (% of control) in experiment [1] was determined as 32.6%. In addition, the Potency entry in experiment [2], in [3] and in experiment [7] was “inactive” throughout.

As to `c1ccc(CCCN2CCN(CCOC(c3ccccc3)c3ccccc3)CC2)cc1`, the viability (% of control) in [1] was 5.14%. In addition, the Potency result in [2], in [3], in experiment [11], in [12] and in experiment [7] was “inactive” throughout. Moreover, the Potency in experiment [6] was 20.9 µM (active); in experiment [9], 18.7 µM (active); in experiment [10], 26.1 µM (active).

As to `CC(C)(C)c1cc(C=C(C#N)C#N)cc(Br)c1O`, the viability (% of control) in experiment [1] is 11%. Moreover, the Potency entry in [2] and in experiment [3] was “inactive” each time. In addition, the values for the Potency in [6] and in experiment [16] were 26.4 µM (active) and 20.6 µM (active), respectively.

Take `O=C1CCC[C@@H]2[C@H]3CCCN4CCC[C@@H](CN12)[C@@H]34`: the viability (% of control) in [1] amounted to 120%. For the same compound, the Potency entry in [2], in experiment [4], in experiment [8], in experiment [6], in [9] and in experiment [7] was “inactive” in each case.
